Screening results deposited in PubChem by National Center for Advancing Translational Sciences (NCATS).
The list is not random: actives were taken first. Their share in the collection is about 19%.
HT1080 IDH1KD tx – kills HT-1080 cells with IDH1 knockdown. HT-1080 IDH1 knockdown viability, ATP luminescence, 48 h. Potency, µM (series often up to 46.1 µM), actives largely listed as cytotoxic. hit rate 2% among 360,000
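CellTiter-Glo luminescence after 48 h compound exposure at 37 degrees C of IDH1-knockdown HT-1080 cells in 5% FBS RPMI. %Activity scaled between DMSO wells and cell-free media wells, with curves fitted and assigned curve classes.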
IL1B secr inh – inhibitors of inflammasome signaling (IL-1 beta secretion); THP-1 LPS/ATP IL-1B secretion, AlphaLISA, 16 h; hits give low values; activity change, % at 57.5 µM; hit rate 4.7% among 360,000; AID 743279; in the data active = activity change below about -50%; inconclusive = mostly about -30% to -49%
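THP-1 cells pretreated 1 hr with compounds (up to 57.5 uM final), then stimulated with LPS (250 ng/mL final) plus ATP (1.25 mM final); secreted IL-1B measured by AlphaLISA after 16 hr, decreased signal indicating inhibition.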
DT40 TDP1 CPT – growth inhibition of DT40 Tdp1-/-;hTDP1 cells with camptothecin (screen for TDP1 inhibitors). AID 686979. chicken DT40 Tdp1-/-;hTDP1 cells + 20 nM CPT, ATP luminescence, 48 h. hit rate 12% among 420,000. Potency, µM (highest dose often 46.2 µM), usual class: inhibitors; note: nearly all actives have a fitted effect of over 55% in size
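Cell growth measured by CellTiter-Glo luminescence after a minimum 48 h, 37 C compound exposure with 20 nM CPT in Tdp1-knockout DT40 cells stably expressing hTDP1, seeded 400/well; qHTS titration format.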
HT1080-NT tox – kills 2HG-producing HT-1080-NT fibrosarcoma cells. HT-1080-NT fibrosarcoma viability, CellTiter-Glo ATP luminescence, 48 h. Potency, µM (doses to about 46.1 µM), most hits filed as cytotoxic. hit rate 1.6% among 360,000. AID 686970;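 note: NT is the 2HG producing partner of a matched IDH1 knockdown line; nearly all actives have a fitted effect of over 55% in size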
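Luminescent CellTiter-Glo readout after 48 hours of compound exposure at 37 degrees C defined viability of HT-1080-NT cells. Activity was normalized to DMSO wells and cell-free media wells; concentration-response curves were fitted and assigned curve classes.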
ELG1 DNA repair – inhibitors of ELG1-dependent DNA repair in HEK293T cells | HEK293T ELG1-luciferase reporter, luminescence, 16 h; DNA damage induced by 5-fluorouridine | Potency, µM (titrated, usually from 46.1 µM), usual class: inhibitors | hit rate 2.3% among 330,000; note: nearly all actives have a fitted effect of over 55% in size
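Reporter activity after DNA damage by 5-fluorouridine is monitored. Compound-treated cells incubate 16 hr at 37 °C, then ONE-Glo is added for 30 min before luminescence reading.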
TDP1 cell noCPT – qHTS for Inhibitors of human tyrosyl-DNA phosphodiesterase 1 (TDP1): qHTS in cells in absence of CPT; DT40 Tdp1-/- hTDP1 cells, no CPT, ATP luminescence, 48 h; hit rate 15% among 420,000; Potency, µM (doses to about 46.2 µM), usual class: inhibitors; AID 686978, 2013; note: nearly all actives have a fitted effect of over 55% in size
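A cellular qHTS used chicken DT40 cells lacking endogenous Tdp1 but carrying stably transfected human TDP1. Compounds were applied without camptothecin, and cell growth kinetics were judged by ATP-dependent luminescence after ≥48 hr.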
A number is an active result. Unless noted, calls come from the whole dose curve; as a rule, active = well fitted curve in the direction sought with a large enough effect; inconclusive = small, poorly fitted or top-dose-only effect, or another doubt; inactive = no such curve, though single readings can be large; an effect the other way counts as inactive or inconclusive.

`O=[N+]([O-])c1ccccc1-c1cc(-c2cc(Cl)ccc2O)n[nH]1` gave HT1080 IDH1KD tx inactive, IL1B secr inh -101, DT40 TDP1 CPT inconclusive, HT1080-NT tox inactive, ELG1 DNA repair inconclusive and TDP1 cell noCPT inconclusive.
Screening Cc1cc(C)cc(Nc2nc3c(S(=O)(=O)c4cccc(Cl)c4)nnn3c3ccsc23)c1 returned DT40 TDP1 CPT inactive and TDP1 cell noCPT inactive.
`Cc1ccc(NC(=O)COC(=O)c2ccccc2-c2nc3ccccc3s2)c(C)c1` gave HT1080 IDH1KD tx inactive, IL1B secr inh inactive, DT40 TDP1 CPT inconclusive, HT1080-NT tox inactive, ELG1 DNA repair inconclusive and TDP1 cell noCPT inconclusive.
For Cn1c(N)c(C(C[N+](=O)[O-])c2c(F)cccc2Cl)c(=O)n(C)c1=O (configuration not stated) the results were HT1080 IDH1KD tx inconclusive, IL1B secr inh inactive, DT40 TDP1 CPT 2.6µM, HT1080-NT tox inconclusive, ELG1 DNA repair inconclusive and TDP1 cell noCPT 2.1µM.
CC1(C)Cc2c(sc3nc(-c4cccs4)n(N)c(=O)c23)CO1 was read as HT1080 IDH1KD tx inconclusive, IL1B secr inh inactive, DT40 TDP1 CPT 16.4µM, HT1080-NT tox inconclusive, ELG1 DNA repair inconclusive and TDP1 cell noCPT 23.1µM.
Screening COc1ccc(S(=O)(=O)N2CCN(CC(=O)Nc3ccccc3Cl)CC2)cc1 returned HT1080 IDH1KD tx inactive, IL1B secr inh inactive, DT40 TDP1 CPT inconclusive, HT1080-NT tox inactive, ELG1 DNA repair inactive and TDP1 cell noCPT inactive.
Screening O=C(CN1C(=O)NC2(CCCC2)C1=O)NCCc1ccccc1 returned HT1080 IDH1KD tx inactive, IL1B secr inh inactive, DT40 TDP1 CPT inactive, HT1080-NT tox inactive, ELG1 DNA repair inactive and TDP1 cell noCPT inactive.
`CCC(CO)Oc1cc(NC(=O)c2ccc(OC)cc2)c2ncn(C(C)C)c2c1` (configuration not stated) gave HT1080 IDH1KD tx inactive, IL1B secr inh inactive, DT40 TDP1 CPT 18µM, HT1080-NT tox inactive, ELG1 DNA repair inactive and TDP1 cell noCPT inconclusive.
Screening CN(C)CCCNc1cc(N2CCN(C3CCCCC3)CC2)c2noc3c2c1C(=O)c1ccccc1-3 returned DT40 TDP1 CPT 23.1µM and TDP1 cell noCPT 20.6µM.
For COCOCCn1cc(CN2CCS(=O)(=O)N(Cc3ccc(-c4ccncc4)cc3)C(CC(C)C)C2=O)nn1 (configuration not stated) the results were HT1080 IDH1KD tx inactive, IL1B secr inh inactive, DT40 TDP1 CPT 23µM, HT1080-NT tox inactive and TDP1 cell noCPT inconclusive.
COc1cccc(-c2oc3ccc(C)cc3c(=O)c2O)c1 was read as DT40 TDP1 CPT 21µM and TDP1 cell noCPT 13µM.
`Cc1ccc(NC2=NC3(CCCC3)N=C(N)N2)c(C)c1` gave HT1080 IDH1KD tx 16µM, IL1B secr inh inactive, DT40 TDP1 CPT 2.9µM, HT1080-NT tox 18µM, ELG1 DNA repair inactive and TDP1 cell noCPT 3.7µM.
For Cc1cc2c(cc1S(=O)(=O)CCC(=O)N1CC(C)CC(C)C1)OCC(=O)N2 (configuration not stated) the results were HT1080 IDH1KD tx inactive, IL1B secr inh inactive, DT40 TDP1 CPT inactive, HT1080-NT tox inactive, ELG1 DNA repair inactive and TDP1 cell noCPT inactive.
Screening Cc1ccccc1NCC(=O)N/N=C/c1c(C)c(C(=O)c2ccc(Cl)cc2)n2ccccc12 returned HT1080 IDH1KD tx inactive, IL1B secr inh inactive, DT40 TDP1 CPT 16.4µM, HT1080-NT tox inactive, ELG1 DNA repair inconclusive and TDP1 cell noCPT 16.4µM.
Screening CCc1cccc(NS(=O)(=O)c2ccc3c(c2)oc(=O)n3C)c1 returned HT1080 IDH1KD tx inactive, IL1B secr inh inactive, DT40 TDP1 CPT inconclusive, HT1080-NT tox inactive, ELG1 DNA repair inactive and TDP1 cell noCPT inconclusive.
Screening O=C(CCl)N1c2ccccc2OCC1c1ccccc1 (configuration not stated) returned HT1080 IDH1KD tx inactive, IL1B secr inh -93.6, DT40 TDP1 CPT 2.31µM, HT1080-NT tox inactive, ELG1 DNA repair inactive and TDP1 cell noCPT 2.59µM.
`COc1ccccc1CNC(=O)c1cccc(S(=O)(=O)N2CCN(c3ccc(F)cc3)CC2)c1` gave HT1080 IDH1KD tx inactive, IL1B secr inh inactive, DT40 TDP1 CPT inconclusive, HT1080-NT tox inactive, ELG1 DNA repair inconclusive and TDP1 cell noCPT 12µM.
`CCN(CC)CCCN=Cc1c(-c2ccccc2)[nH]n(-c2nc3ccccc3s2)c1=O` gave HT1080 IDH1KD tx inactive, IL1B secr inh inactive, DT40 TDP1 CPT inactive, HT1080-NT tox inactive, ELG1 DNA repair inconclusive and TDP1 cell noCPT inconclusive.
CCCc1cc(NCCCn2ccnc2)n2nc(C)c(-c3ccccc3)c2n1 was read as HT1080 IDH1KD tx 13µM, DT40 TDP1 CPT inconclusive, HT1080-NT tox inconclusive, ELG1 DNA repair inconclusive and TDP1 cell noCPT inconclusive.
CC(C)Cc1nnc(NC(=O)CN2C(=O)NC3(CC(C)CC(C)(C)C3)C2=O)s1 (configuration not stated) was read as HT1080 IDH1KD tx inactive, IL1B secr inh inactive, DT40 TDP1 CPT inconclusive, HT1080-NT tox inactive, ELG1 DNA repair inactive and TDP1 cell noCPT inconclusive.
Screening CCc1ccc2[nH]c(=O)c(CN(Cc3ccc4c(c3)OCO4)C(=O)c3ccco3)cc2c1 returned HT1080 IDH1KD tx inactive, IL1B secr inh inactive, DT40 TDP1 CPT 23µM, HT1080-NT tox inactive, ELG1 DNA repair inactive and TDP1 cell noCPT inconclusive.
`COc1ccc(Cc2nnc(NCCO)[nH]c2=O)cc1` gave HT1080 IDH1KD tx inactive, IL1B secr inh inactive, DT40 TDP1 CPT inactive, HT1080-NT tox inactive, ELG1 DNA repair inactive and TDP1 cell noCPT inactive.
`COc1ccc2c(c1)c1c(c(=O)n(-c3ccc(OC)c(OC)c3)c(=O)n1Cc1ccccc1F)n2C` gave DT40 TDP1 CPT inactive and TDP1 cell noCPT inactive.
`COc1cc2ccccc2cc1C(=O)Nc1cccc(-c2nc3cc(C)c(C)cc3o2)c1C` gave DT40 TDP1 CPT inactive and TDP1 cell noCPT inactive.
Screening CCOC(=O)c1ccc(S(=O)(=O)N2CCN(C3CC(=O)N(c4ccccc4C(F)(F)F)C3=O)CC2)cc1 (configuration not stated) returned HT1080 IDH1KD tx inactive, IL1B secr inh inactive, DT40 TDP1 CPT inactive, HT1080-NT tox inactive, ELG1 DNA repair inactive and TDP1 cell noCPT inactive.
